FUS suppressor: rescues growth of FUS-expressing yeast | Potency, µM (doses to about 76.6 µM), usual class: activators | 390,000 tested, 0.24% active | AID 1347120 | S. cerevisiae FUS-expressing, growth rescue, OD600, 24 h;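 further: plate controls were DMSO vehicle for no effect and reference control for full effect; nearly all actives have a fitted effect of over 55% in size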
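Read-out: OD at 600 nm after 24hr at 30C, reporting rescue of FUS-induced yeast toxicity. Cells at OD 0.005 in galactose (2%) minimal medium; compounds tested in a dilution series; CP55940 titration from 92uM final as control.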
aSyn rescue: rescues yeast growth from alpha-synuclein toxicity; Yeast expressing alpha-synuclein, growth rescue, BacTiter-Glo, 24 h; Potency, µM (highest dose often 46.1 µM), for inactives: at the highest dose growth rescue (activation), usual class: activators; 370,000 tested, 0.14% active; AID 652106; further: % of control where 0% means no effect; nearly all actives have a fitted effect of over 65% in size
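Screening used galactose-induced yeast with toxic alpha-synuclein levels, exposed to compound for 24 hr at 30 deg C. Cell growth, read with BacTiter-Glo luminescence, gave the measured signal.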
Abeta rescue: A-beta toxicity reversal in yeast; Potency, µM (top dose mostly 46.1 µM), actives largely listed as activators; 410,000 tested, 0.063% active; yeast expressing A-beta42, growth rescue, OD600, 48 h; response scale: 0% DMSO, 100% iron-clioquinol control; further: nearly all actives have a fitted effect of over 55% in size
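Growth rescue measured by 600 nm absorbance after 48 h yeast culture at 30 C with compound. Values normalized between DMSO and an equimolar ferric chloride plus clioquinol control.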
TDP-43 yeast inh: rescues yeast growth from TDP-43 toxicity. TDP-43 expressing yeast growth rescue, BacTiter-Glo, 24 h. Potency, µM (doses to about 46.1 µM), inactives show at the top dose growth rescue (activation), actives largely listed as activators. 410,000 tested, 1.8% active; further: % of control where 0% means no effect; nearly all actives have a fitted effect of over 50% in size
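Readout is BacTiter-Glo luminescence of cell growth, so inhibitors register as activators. TDP-43-expressing yeast at OD600=0.02 in galactose medium, after raffinose pregrowth to mid-log, were incubated with compound for 24 hr at 30 deg C.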
Mito fusion act: blocks mitochondrial division or promotes mitochondrial fusion; S. cerevisiae fusion-defective mutant growth rescue, CellTiterGlo 48 h; Potency, µM (highest dose often 46.1 µM), inactives show at the highest dose growth rescue (activation), hits mostly activators; 320,000 tested, 0.23% active; further: % of control where 0% means no effect; nearly all actives have a fitted effect of over 45% in size
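Yeast fusion mutant, YPEG (non-fermentable carbon), compound, 48 h at 37C non-permissive; CellTiterGlo added, 10 min RT, luminescence read. Rescued growth = division inhibition.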
* marks the source's active call; other numbers are inactive results; i = inactive; ? = inconclusive; . = not tested or not shown. Rows were chosen to be rich in hits. Some 2.2% of all compounds tested hit in one or more screens of this group. The call rests on the fitted dose curve; in most records, active means well fitted curve in the direction sought with a large enough effect; inconclusive means small, poorly fitted or top-dose-only effect, or another doubt; inactive means no such curve, though single readings can be large; an effect the other way counts as inactive or inconclusive. Potency means the concentration at half of the fitted maximal effect.

SMILES	FUS suppressor	aSyn rescue	Abeta rescue	TDP-43 yeast inh	Mito fusion act
CNc1nc(N)c([N+](=O)[O-])c(Nc2cccc(OC)c2)n1	i	.	.	.	.
Cc1ccc2nc(NC(=O)CSc3nccn3Cc3ccc(Cl)cc3)sc2c1	i	.	i	11µM*	.
Cc1cc(-c2ccccc2)n2nc(C)c(C#N)c2n1	i	-12%	i	16µM*	13%
CN1CC(c2ccccc2Cl)C2(COc3ccccc3C2=O)C12C(=O)Nc1ccccc12 (stereo not drawn)	i	7%	i	?	-2%
COc1ccccc1C(=O)NCCSCc1ccccc1Cl	i	-10%	i	13µM*	3%
Cc1ccc2oc(-c3cc(NC(=O)c4ccco4)ccc3Cl)nc2c1	i	.	i	9%	.
COc1ccc(-c2nnc(SCC(=O)NN=C(C)c3cccc4ccccc34)n2-c2ccc(C)cc2)cc1	i	.	.	.	.
c1ccc2c(c1)CCN(c1nc3ccccc3n3cnnc13)C2	i	-6%	i	35µM*	4%
Cc1cc(C)c2c(CC(=O)O)coc2c1	i	22%	i	13µM*	-5%
O=C(Nc1nnc(-c2ccco2)o1)c1ccc(Cl)cc1	i	11µM*	?	?	3%
O=C(CSc1nccn1-c1cccc(Cl)c1)Nc1cccc(C(F)(F)F)c1	i	.	?	20µM*	.
O=C1[C@@H](C2CCCCC2)[C@@H]2c3ccccc3C=NN2[C@@H]2c3ccccc3C=NN12	i	.	.	.	.
O=[N+]([O-])c1ccc2oc(C(O)c3cccc(Cl)c3)cc2c1 (stereo not drawn)	i	?	i	?	25µM*
CCOc1ccc(CCN2C(=O)C(=O)N([C@@H](CC(C)C)CN3CCC[C@H]3CN3C(=O)C(=O)NC[C@@H]3Cc3ccccc3)C[C@@H]2Cc2ccccc2)cc1	?	-4%	i	-17%	.
CC(/C=N/NC(=O)c1cc(-c2ccncc2)nc2ccccc12)=C\c1ccco1	28µM*	12%	i	-5%	3%
C=C1C(=O)[C@]23C[C@H]1CCC2[C@@]1(C)C(C[C@@H]3O)[C@](C)(C(=O)OC)CC[C@@H]1OC(C)=O (stereo partly drawn)	i	-81%	i	?	.
COC(=O)N1C(=O)[C@](c2ccccc2)(C(C)C)N1C(=O)OC	i	7%	i	10µM*	1%
COc1ccc(N2CCN(CCCNC(=O)CCc3cccc(Cl)c3)CC2)cc1	i	.	.	.	.
CCOc1ccc(C2=CC(c3cccc(Br)c3)n3c(nc4ccccc43)N2)cc1Cl (stereo not drawn)	i	.	i	13µM*	.
CCCC(=O)N1CCC1(C)C(=O)NS(=O)(=O)c1cccc(Cl)c1 (stereo not drawn)	i	-1%	i	4%	.
Cc1ccccc1-c1nc(CS(=O)(=O)CC(=O)N2CCN(c3ccccc3)CC2)c(C)o1	i	.	i	13µM*	.
O=C(CSc1nc2ccccc2nc1Cc1ccc(Cl)cc1)N1CCN(c2ccccc2)CC1	i	.	i	5%	.
O=S(=O)(c1ccc(Cl)cc1)N1CCCC1c1nc(-c2ccc(Cl)cc2)no1 (stereo not drawn)	i	19%	i	-4%	11%
COc1ccc(-c2nn3c(C4CCCCC4)nnc3s2)cc1OC	?	-3%	i	20µM*	?
CC(C)(C)OC(=O)NCc1cc(F)ccc1/C=C/S(=O)(=O)NCc1ccccc1	i	.	.	.	.
SMILES	FUS suppressor	aSyn rescue	Abeta rescue	TDP-43 yeast inh	Mito fusion act
O=C1C=C(c2cnc3ccccc3c2)C[C@@H](c2ccc3c(c2)OCO3)C1	i	6%	i	16µM*	?
CN1C(=S)N(c2cccnc2)C(=O)/C1=C\c1ccc(C(C)(C)C)cc1	i	?	i	16µM*	-8%
N#Cc1ccc(-c2c(-c3ccccc3)ncc3cc(F)ccc23)cc1	i	-35%	i	16µM*	26%
O=C(NCCSCc1c(F)cccc1Cl)Nc1ccccc1	i	10%	i	-7%	-21%
CCC(CO)Oc1cc(NC(=O)c2cccc(OC)c2)c2ncn(C(C)C)c2c1 (stereo not drawn)	i	2%	i	-15%	.
CCc1ccc(NC(=O)c2noc3c2CCC3)cc1	i	-8%	i	11µM*	2%
